Assay outcomes deposited in PubChem BioAssay by several laboratories.
Most compounds without a hit are left out; they make up all but 2.1% or so of the library.
TPT1 inh: C. albicans TPT1 enzyme inhibition; recombinant caTPT1, FP RNA substrate dephosphorylation; inhibition, % at 5 µM; 0.81% of 300,000 active; AID 1962;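 active = inhibition above the mean of all tested compounds plus 3 SD, set per screening campaign, cut at about 24% in these data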
Rpn11 block: Rpn11 (human) deubiquitinase inhibition; human 26S proteasome, Ub4-pepOG fluorescence polarization; 20S core pre-blocked with epoxomicin; inhibition, % at 20 µM; 0.59% of 360,000 active;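 active = inhibition at 20 µM, scaled to each plate's controls, above about 33%, limit read from the data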
Myeloid diff 2: promotes myeloid progenitor differentiation | ER-HoxA9 myeloid progenitors, lysozyme-GFP differentiation, flow cytometry | calls only at 10 µM | 1% of 360,000 active;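 active = normalized GFP-positive differentiation at or above the plate's own cutoff, the solvent-only control mean plus 3 SD; inconclusive = no clear call, values can overlap the other calls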;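 note: cells exposed to compound for four days before flow analysis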
HNF4A DNA FP: change in binding of human HNF4 alpha to DNA | AID 1224865 | HNF4a-FITC DNA binding, fluorescence polarization, 1 h | 0.3% of 360,000 active | activity change, % at 10 µM | P41235; in the data active = activity change above about 30%, passing the limit was not always enough
Target sequence (P41235 whole entry, looked up): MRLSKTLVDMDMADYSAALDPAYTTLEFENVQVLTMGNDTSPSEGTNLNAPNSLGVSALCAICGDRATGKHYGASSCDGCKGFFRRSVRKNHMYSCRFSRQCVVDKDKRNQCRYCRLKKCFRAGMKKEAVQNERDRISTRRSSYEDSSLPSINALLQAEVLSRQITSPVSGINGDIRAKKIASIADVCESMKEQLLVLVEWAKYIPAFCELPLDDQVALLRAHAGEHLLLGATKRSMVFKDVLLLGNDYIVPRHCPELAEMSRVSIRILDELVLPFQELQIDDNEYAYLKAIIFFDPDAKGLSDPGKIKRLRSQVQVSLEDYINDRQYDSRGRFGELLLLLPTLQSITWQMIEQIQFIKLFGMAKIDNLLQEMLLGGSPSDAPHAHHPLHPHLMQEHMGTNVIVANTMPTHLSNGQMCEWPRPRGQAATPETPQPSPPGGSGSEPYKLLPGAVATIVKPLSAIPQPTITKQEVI
Large screens that a line does not name were inactive.

Cc1ccc(CNC(=O)CS(=O)(=O)Cc2nc(-c3ccc(C)cc3)oc2C)cc1	Myeloid diff 2 inconclusive
COc1ccc(-c2cc(=O)oc3c(C)c(OC(C)C(=O)Nc4ccc(CN5CCOCC5)cc4)ccc23)cc1 (configuration not stated)	Myeloid diff 2 active
CC(=O)N1CCc2cc(S(=O)(=O)CCC(=O)Nc3c(C)n(C)n(-c4ccccc4)c3=O)ccc21	none
CCS(=O)(=O)c1nc(S(=O)(=O)c2ccc(C)cc2)c(N2CC(C)OC(C)C2)s1 (configuration not stated)	Myeloid diff 2 active
Cc1ccc(C(=O)N(Nc2nc3ccccc3s2)C(=O)c2ccc(C)cc2)cc1	none
CCN(CC)C(=O)c1cccc(NC(=O)CC23CC4CC(CC(C4)C2)C3)c1	Myeloid diff 2 active
O=C(CC(=O)c1ccccc1)Nc1ccc(Cl)cc1	HNF4A DNA FP 42
COc1cccc(CC(NC(C)=O)C(=O)NC2CCN(C(=O)Nc3ccc(C)cc3)CC2)c1 (configuration not stated)	none (no result: TPT1 inh)
CCn1cnc2cc([N+](=O)[O-])ccc21	none
CC1CCCCN1c1nc(-c2ccncc2)nc2ccccc12 (configuration not stated)	Myeloid diff 2 active
Cc1cccc(-c2nnc(SCC#N)n2C)c1	none
COCCCn1c(=O)/c(=C\c2ccc(OC(F)F)c(OC)c2)s/c1=C(/C#N)C(N)=O	HNF4A DNA FP 51 (not shown: Rpn11 block)
CC1=C(C(=O)N(C(C)C)C(C)C)CC(CC(=O)NC(c2ccccc2)c2ccccc2)C(=O)N1Cc1ccc(C(C)(C)C)cc1 (configuration not stated)	Myeloid diff 2 active (no result: TPT1 inh)
CNC(=O)/C(C#N)=C/c1c(N(Cc2ccccc2)Cc2ccccc2)nc2c(C)cccn2c1=O	none
CC1(C)CC(=O)c2c(O)cc(O)cc2O1	none
COc1cc(OC)c2c(O)c3c(c(-c4c5c(c(O)c6c(OC)cc(OC)cc46)CO[C@@H](C)[C@H]5O)c2c1)[C@H](O)[C@H](C)OC3	Rpn11 block 72.4
O=C1c2ccccc2S(=O)(=O)N1CC(O)Cn1ccc2ccccc21 (configuration not stated)	Myeloid diff 2 active
Cc1c2n(c3ccccc13)CCN(C)C2	none
Cc1cc(C)c(S(C)(=O)=O)c(=O)[nH]1	none
N=c1c2c(-c3ccccc3)c(-c3ccccc3)n(Cc3ccccc3)c2ncn1CCCn1ccnc1	Myeloid diff 2 active
CN(C)C(=O)C[C@@H]1C=C[C@@H](NC(=O)C2CCC2)[C@@H](CO)O1	none (no result: TPT1 inh, Rpn11 block)
CCc1cc(/C(Cc2ccccn2)=N\O)c(O)cc1O	Myeloid diff 2 active
CN1CCC[C@@H]1CCNC(=O)c1cccc2c1C(=O)c1ccc(N3CCCC3)cc1S2(=O)=O	HNF4A DNA FP 63 (not shown: TPT1 inh, Rpn11 block)
CC1(C(=O)NS(=O)(=O)c2cccc(F)c2)CCN1C(=O)C1CCCCC1 (configuration not stated)	none (no result: TPT1 inh)
CCCC(NC(=O)Cc1c(C)c2cc3c(C)c(C)oc3c(C)c2oc1=O)C(=O)N[C@@H](Cc1ccccc1)C(=O)O (some centres not stated)	Rpn11 block 76
COc1cccc(NC(=S)/C(=C(\[O-])c2ccc(C)c([N+](=O)[O-])c2)[n+]2ccccc2)c1	Myeloid diff 2 active
CC[n+]1ccc(/C=C/c2ccc(N(C)C)cc2)c2ccccc21	Myeloid diff 2 active (no result: TPT1 inh)
Cc1cc(-c2ccc(Br)s2)nc(-n2cccc2)n1	HNF4A DNA FP 50 (no result: TPT1 inh)
COC(=O)c1ccc(/C=C/C(=O)c2ccc(OC)c(OC)c2)cc1	none
CSc1cccc(NC(=O)C(C)C)c1	none
CC(C)Cn1c2nc3ccccc3nc2c2c(=O)n(CCN3CCOCC3)cnc21	Myeloid diff 2 active
NS(=O)(=O)c1cccc(NC(=O)COC(=O)CCN2C(=O)c3ccccc3C2=O)c1	none (no result: TPT1 inh)
O=C(N/N=C/C(Br)=C/c1ccccc1)c1cnccn1	Myeloid diff 2 active
CCC(C(=O)Nc1ncn[nH]1)(C(F)(F)F)C(F)(F)F	Myeloid diff 2 active
CC1=C(C(=O)N(C(C)C)C(C)C)CC(CC(=O)NCc2ccco2)C(=O)N1CCC1=CCCCC1 (configuration not stated)	none (no result: TPT1 inh)
COc1ccc(C2CC(c3ccc(F)cc3)=NN2c2ccccc2)cc1OC (configuration not stated)	Rpn11 block 42.4 (no result: Myeloid diff 2)
COCCNC(=O)[C@@]1(Cc2ccccc2)C=C[C@@H](C)N1C(C)=O	none
COc1cccc(=O)c2c(C)n(CC(=O)c3ccccc3)c(C)c12	TPT1 inh 30
CCOC(=O)Cn1c(-c2nonc2NC(=O)c2ccccc2F)nc2ccccc21	Myeloid diff 2 active (not shown: Rpn11 block)
O=c1cnn(Cc2c(Cl)cccc2Cl)c2ccccc12	Myeloid diff 2 active
COc1ccccc1Oc1c(C)oc2c(CN3CCOCC3)c(O)ccc2c1=O	none
C=CCN1C(=O)/C(=C/c2cccs2)S/C1=N\S(=O)(=O)c1ccc(F)cc1	Myeloid diff 2 active
O=S(=O)(c1ccccc1)c1nnn2c1nc(NC1CCN(Cc3ccccc3)CC1)c1ccccc12	Myeloid diff 2 active
CN(c1ccccc1)S(=O)(=O)c1ccc(NC(=O)CC(=O)c2ccccc2)cc1	Myeloid diff 2 active (no result: TPT1 inh)
Cc1ccc(NC(=S)N/N=C2\CCCCC2C)cc1 (configuration not stated)	Myeloid diff 2 active
Cc1c(NC(=S)NC(NC(=O)CC(C)C)C(Cl)(Cl)Cl)c(=O)n(-c2ccccc2)n1C (configuration not stated)	none
Cc1cc(C)c2c(n1)SCC(=O)N2CC(=O)Nc1ccccc1Cl	none
COc1ccc(OC)c(C(C)NC(C)=O)c1 (configuration not stated)	Myeloid diff 2 active
C=CCC1=C/C(=C\c2c(N)n3nc(CC(=O)N4CCCC4)sc3nc2=O)C=C(OC)C1=O	none (not shown: Rpn11 block)
COc1ccc(C(=O)N/N=C/c2cc(Br)ccc2O)cc1OC	none (no result: Myeloid diff 2)
CCOn1c(=O)c[n+]([O-])c2ccccc21	Myeloid diff 2 active
CC(Nc1ccc(F)cc1F)C(=O)NC(=O)NC1CCCCC1 (configuration not stated)	HNF4A DNA FP 144.4
COc1cccc(CC2(CO)CCN(C(=O)NCCc3ccccc3)CC2)c1	Myeloid diff 2 active
Cc1cc(Br)cc(Br)c1OCC(=O)NNC(=O)c1ccoc1C	Myeloid diff 2 inconclusive
CC(=O)c1cccc(OCC(=O)N(Cc2ccco2)c2c(N)n(Cc3ccccc3)c(=O)[nH]c2=O)c1	Myeloid diff 2 active (not shown: TPT1 inh, Rpn11 block)
CCOC(=O)C(Oc1ccc2c(-c3ccc(OC)cc3)cc(=O)oc2c1C)c1ccccc1 (configuration not stated)	none
COc1cc(/C=N/Nc2nncc3ccccc23)cc(OC)c1OC	Myeloid diff 2 active
Cc1cccn2c(=O)c3cc(C(=O)NCCN4CCOCC4)c(=N)n(CCN4CCOCC4)c3nc12	none (no result: Myeloid diff 2)
Oc1ccc(/C=N/Nc2ccnc3cc(Cl)ccc23)cc1O	none
O=C(Nc1ccccc1)c1cc2ccccc2o1	none
CCc1ccc(OCC(=O)N/N=C(\C)c2ccc(O)cc2O)cc1	Myeloid diff 2 active
O=C(O)c1ccc(CSc2nc3ccccc3c(=O)n2-c2ccccc2)cc1	none
